Outcome data for 40 molecules are collected here from PubChem BioAssay (EPA / NIEHS).

Calls of active or inactive are those of the source. How the source made its calls: active means hit-call score of the fitted dose curve at least 0.9, where 1 is the maximum; inactive means score below 0.9.

Signal transducer and activator of transcription 3 (Homo sapiens), sequence (P40763 whole entry, looked up): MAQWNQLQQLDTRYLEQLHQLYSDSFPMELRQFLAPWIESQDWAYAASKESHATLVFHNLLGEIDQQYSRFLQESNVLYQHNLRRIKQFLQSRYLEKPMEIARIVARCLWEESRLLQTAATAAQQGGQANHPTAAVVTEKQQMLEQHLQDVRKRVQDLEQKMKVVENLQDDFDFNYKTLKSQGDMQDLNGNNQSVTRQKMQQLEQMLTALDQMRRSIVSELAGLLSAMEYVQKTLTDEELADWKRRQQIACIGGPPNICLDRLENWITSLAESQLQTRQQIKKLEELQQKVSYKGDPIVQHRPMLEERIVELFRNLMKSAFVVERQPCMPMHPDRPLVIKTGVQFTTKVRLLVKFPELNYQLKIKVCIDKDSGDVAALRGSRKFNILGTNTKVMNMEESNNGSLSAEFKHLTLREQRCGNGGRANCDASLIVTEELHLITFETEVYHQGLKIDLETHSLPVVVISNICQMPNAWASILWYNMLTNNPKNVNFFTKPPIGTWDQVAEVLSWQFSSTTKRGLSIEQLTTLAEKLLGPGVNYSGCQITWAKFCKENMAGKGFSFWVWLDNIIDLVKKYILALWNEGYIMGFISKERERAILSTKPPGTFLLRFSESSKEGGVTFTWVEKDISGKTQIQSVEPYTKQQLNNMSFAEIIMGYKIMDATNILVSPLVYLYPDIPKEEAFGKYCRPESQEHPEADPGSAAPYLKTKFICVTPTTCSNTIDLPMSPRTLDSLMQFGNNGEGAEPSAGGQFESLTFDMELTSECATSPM

The target of the test is Signal transducer and activator of transcription 3 (Homo sapiens) (UniProt P40763). In words: ATG_STAT3_CIS: Attagene CIS-FACTORIAL HepG2 Assay for human Signal Transducer and Activator of Transcription 3 (STAT3) (AID 2282963). Particulars: HepG2, Attagene cis-factorial STAT3 reporter transcription; actives raise or lower the signal. The procedure:
ATG_CIS is a cell-based, multiplexed-readout assay that uses HepG2, a human liver cell line, with measurements taken at 24 hours after chemical dosing in a 24-well plate.ATG_STAT3_CIS is one of 52 assay component(s) measured or calculated from the ATG_CIS assay. It is designed to make measurements of mRNA induction, a form of inducible reporter, as detected with fluorescence intensity signals by Reverse transcription polymerase chain reaction (RT-PCR) and Capillary electrophoresis technology.Data from the assay component ATG_STAT3_CIS was analyzed into 1 assay endpoint. This assay endpoint, ATG_STAT3_CIS, was analyzed with bidirectional fitting relative to DMSO as the negative control and baseline of activity. Using a type of inducible reporter, measures of mRNA for gain or loss-of-signal activity can be used to understand the reporter gene at the transcription factor-level as they relate to the gene STAT3. Furthermore, this assay endpoint can be referred to as a primary readout, because this assay has produced multiple assay endpoints where this one serves a reporter gene function. To generalize the intended target to other relatable targets, this assay endpoint is annotated to the dna binding intended target family, where the subfamily is stat protein.
Human liver HepG2 cells are transiently transfected with multiple reporter transcription units (MRTUs) in 6-well plates using FuGene 6 reagent (Roche; 3 ml FuGene/1 mg DNA). The MRTU constructs are regulated by a cis-regulating element (promoter). […] A major difference between the CIS and TRANS system is that in CIS activities of endogenous TFs are measured, whereas the TRANS assay evaluates changes in activities of exogenous, chimeric NR-Gal4 proteins. […] At the end of 24 hour incubation, total RNA was isolated using TriZol reagent (Invitrogen). The isolated RNA is then reverse-transcribed using oligo(dT) primer and Mo-MLV reverse transcriptase (Invitrogen) with DNAse I (Ambion) treatment for 30 min. The one-tenth of the produced cDNA was amplified by PCR using Taq DNA polymerase (Invitrogen) and two reporter sequence-specific primers. The PCR products were fluorescently labeled by primer extension with 6-arboxyfluorescein (6-FAM) 5'-labeled reporter sequence-specific primer (2 min at 95 C, 20 s at 68 C and 10 min at 72 C) and these products were digested with 5U of HpaI (New England Biolabs) for 2h at 37 C. The fragments were purified using Qiaquick PCR columns (Qiagen), analyzed on an ABI 3130xL genetic analyzer (Applied Biosystems) with peak positions identified by using a set of X-rhodamine (ROX)-labeled MapMarker1000 molecular weight standards (BioVentures). The raw capillary electrophoresis data was processed using Attagraph software (Attagene).
Take `CCC[CH2][Sn]([CH2]CCC)([CH2]CCC)[O]C(=O)c1ccccc1`: the outcome was inactive. Regarding `O=C1C(Cl)=C(Cl)C(=O)c2ccccc21`, the molecule was called inactive.

Take `O=C1CCCN1`: the outcome was inactive. As for `C=CC(=O)OCCCCCC(C)C`, the outcome was inactive.

As to `C[C@H]1CCCC(=O)CCC/C=C/c2cc(O)cc(O)c2C(=O)O1`, the call was inactive. Turning to `NNC(=S)NN`, the molecule was called inactive.

Regarding `CCCCCCCCSC(=O)Oc1cc(Cl)nnc1-c1ccccc1`, the molecule was called inactive. With `Fc1ccc(C2(Cn3cncn3)OC2c2ccccc2Cl)cc1` (stereo not given), the molecule was called inactive.

With `CCOP(=S)(OCC)SCCS(=O)(=O)CC`, the molecule was called inactive. The result for `CC(C)CCCCCCOC(=O)c1ccccc1C(=O)OCCCCCCC(C)C` reads “inactive”; that for `O=P(O)(O)CN(CP(=O)(O)O)CP(=O)(O)O`, “inactive”. Take `CC(C)c1cccc(C(C)C)c1O`: the outcome was inactive. In the case of `COP(=S)(OC)Oc1cc(Cl)c(Cl)cc1Cl`, the outcome was inactive. Turning to `ClC1=C(Cl)[C@]2(Cl)[C@H]3[C@H]([C@H]4C=C[C@H]3C4)[C@@]1(Cl)C2(Cl)Cl`, the call was inactive. `CNC(=O)O/N=C/C(C)(C)S(C)=O` (stereo not given): the result was inactive. Turning to `Nc1ccc(Cl)cc1C(=O)c1ccccc1`, the molecule was classed as inactive. With `CC(C)(c1ccccc1)c1ccc(O)c(C(C)(C)c2ccccc2)c1` the entry was “inactive”. As for `CC(C#N)CCC#N` (stereo not given), the call was inactive. With `O=C(O)C(F)(F)C(F)(F)C(F)(F)C(F)(F)C(F)(F)C(F)(F)F`, the molecule was called inactive.

In the case of `ClCC(Cl)CCl`, the molecule was classed as inactive. With `OCC(O)CCl` (stereo not given) the entry was “inactive”. Regarding `CC1(C)CCC(Cc2ccc(Cl)cc2)C1(O)Cn1cncn1` (stereo not given), the molecule was called inactive. As for `CCOP(=S)(OCC)Oc1nc(Cl)c(Cl)cc1Cl`, the call was inactive. On to `CC(=O)c1cc(C(C)(C)C)cc2c1CCC2(C)C`, for which the molecule was called inactive. With `O=S(=O)(c1ccc(Cl)cc1)c1ccc(Cl)cc1`, the result was inactive.

With `COc1cc(-c2ccc(N)c(OC)c2)ccc1N`, the molecule was classed as inactive. Regarding `Oc1c(I)cc(I)cc1I`, the result was inactive. As to `Cl/C=C/Cl`, the molecule was called inactive.

On to `CC(Br)C(=O)O` (stereo not given), for which the result was inactive.

Consider `CC(C)(OO)c1ccccc1`, for which the call was inactive. Regarding `COc1ccc(OC)c(C=O)c1`, the molecule was called inactive. With `C[C@@H](Oc1ccc(Cl)cc1Cl)C(=O)O`, the outcome was inactive.

For `CC(=O)C=C(C)C`, the molecule was classed as inactive.

As for `Nc1cccc(Cl)c1`, the result was inactive.

For `COc1ccccc1OC`, the outcome was inactive. Regarding `CC(=[OH+])/C=C(/C)[O-].CC(=[OH+])/C=C(/C)[O-].CC(=[OH+])/C=C(/C)[O-].[Al]`, the outcome was inactive.

Take `O=C(Nc1ccc2[nH]ccc2c1)c1cc2cc(F)ccc2n1Cc1cccc(F)c1`: the molecule was classed as inactive. As to `CCOP(=O)(CN(CCO)CCO)OCC`, the result was inactive. As to `O=C(Cl)c1ccc(Cl)cc1`, the result was inactive. In the case of `O=C(O)Cc1ccccc1`, the outcome was inactive.
